# Measurements published in PubChem BioAssay.
# Calls of active or inactive are those of the source. Unless noted, how the calls were made is not given here.
# How the values were obtained:
# [1] = compound effects on lung adenocarcinoma cell viability – A549, calcein-AM fluorescence, 48 h, basal, profiling panel (AID 1162); details: higher = more signal; further: test concentration not given here
# [2] = compound effects on differentiated 3T3-L1 adipocyte viability – cell-based, 3T3-L1 adipocytes, calcein-AM fluorescence, 48 h, basal, profiling panel (AID 1163); details: 3T3-L1 adipocytes viability, higher = more signal; further: test concentration not given here
# [3] = compound effects on hepatocellular carcinoma cell viability – HepG2, calcein-AM fluorescence, 48 h, basal, profiling panel (AID 1164); details: higher = more signal; further: test concentration not given here
# [4] = compound effects on multiple myeloma cell viability – MM1S, calcein-AM fluorescence, 48 h, basal, profiling panel (AID 1165); details: higher = more signal;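 further: viability of MM1S multiple myeloma cells under basal unstimulated conditions; test concentration not given here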
# [5] = calcein-AM signal in unstimulated myeloma cells – cell-based, calcein-AM fluorescence, 48 h, PK04 Diversity Set, profiling panel (AID 1166); details: RPMI8226 myeloma viability, higher = more signal;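 further: cells grown under basal conditions without added stimulus; test concentration not given here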
# [6] = JC-1 mitochondrial signal, unstimulated HepG2 cells – cell-based, JC-1 fluorescence, 24 h, 100 nL compound, profiling panel (AID 1167); details: HepG2 mitochondrial potential, higher = more signal; further: test concentration not given here
# [7] = JC-1 mitochondrial signal, unstimulated adipocytes – cell-based, JC-1 fluorescence, 3T3-L1 adipocytes, 24 h, 100 nL compound, profiling panel (AID 1168); details: JC-1 mitochondrial fluorescence, higher = more signal, called active from +8 up or from −8 down; further: test concentration not given here
# [8] = JC-1 mitochondrial signal, unstimulated myeloma cells – cell-based, JC-1 fluorescence, RPMI8226, 24 h, 100 nL compound, profiling panel (AID 1169); details: JC-1 mitochondrial potential fluorescence, higher = more signal; further: test concentration not given here
# [9] = JC-1 mitochondrial signal, unstimulated MM1S myeloma – cell-based, JC-1 fluorescence, 24 h, 100 nL compound, profiling panel (AID 1170); details: MM1S mitochondrial potential, higher = more signal; further: test concentration not given here
# [10] = resazurin metabolic signal in A549 cells – cell-based, resazurin fluorescence, 24 h, PK04 Diversity Set, profiling panel (AID 1171); details: A549 viability, higher = more signal, called active from +8 up or from −8 down; further: test concentration not given here
# [11] = resazurin metabolic signal in HepG2 cells – cell-based, resazurin fluorescence, 24 h, PK04 Diversity Set, profiling panel (AID 1172); details: HepG2 viability, higher = more signal; further: test concentration not given here
# [12] = budding yeast growth changes without added modifier – OD600, strain BY4716, 24 h, basal condition, primary screen (AID 1173); details: S. cerevisiae BY4716 growth, OD600, 24 h; higher = more signal, called active from +8 up or from −8 down
# [13] = viability profiling in MM1S myeloma cells – cell-based, resazurin fluorescence, basal, 24 h, PK04 Diversity Set, profiling panel (AID 1174); details: higher = more signal, called active from +8 up or from −8 down; further: test concentration not given here
# [14] = target: Dihydroorotate dehydrogenase (quinone), mitochondrial (Plasmodium falciparum (isolate 3D7)) (UniProt Q08210); experiment: inhibition of P. falciparum DHODH – biochemical, C-terminal His tag, absorbance 600 nm, primary screen (AID 1175); details: PfDHODH enzyme, DCIP absorbance 600 nm; higher = more signal, called active from +8 up or from −8 down;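 further: recombinant parasite enzyme with a five histidine tag at its C terminus; test concentration not given here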
# [15] = inhibition of PAO1 biofilm formation – strain PAO1, LB-PBS medium, absorbance 600 nm, primary screen (AID 1176); further: test concentration not given here; details: P. aeruginosa PAO1 growth/biofilm, A600, 12 h; higher = more signal
# [16] = growth modulation of vineyard yeast isolate – strain RM11-1a, OD600, basal, 24 h, primary screen (AID 1177);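 further: cultures grown under basal conditions with no added stressor; test concentration not given here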; details: S. cerevisiae RM11-1a growth, OD600, 24 h; higher = more signal, called active from +8 up or from −8 down
# [17] = growth of efflux-deficient E. coli DRC39 – strain DRC39, OD650, 24 h, E. coli filamentation inducers, primary screen (AID 1178);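 further: growth measured as culture turbidity by optical density at 650 nm; test concentration not given here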; details: E. coli DRC39 acrAB, higher = more signal, called active from +8 up or from −8 down
# [18] = growth of efflux-deficient E. coli DRC39 – strain DRC39, OD650, 48 h, E. coli filamentation inducers, primary screen (AID 1179);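 further: screen aims at cell division blockers that make cells filament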; details: E. coli DRC39 delta-acrAB growth, higher = more signal, called active from +8 up or from −8 down
# [19] = viability profiling in RPMI8226 myeloma cells – cell-based, resazurin fluorescence, basal, 24 h, PK04 Diversity Set, profiling panel (AID 1180); details: higher = more signal;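 further: RPMI8826 multiple myeloma cell line at 5000 cells per well; test concentration not given here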
# [20] = target: E3 ubiquitin-protein ligase XIAP (Homo sapiens) (UniProt P98170); experiment: small molecules binding XIAP protein – biophysical, small-molecule microarray, fluorescence 635 nm, primary screen (AID 1181); details: higher = more signal;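 further: score merges 667 nm emission and signal to noise over triplicate slides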
# E3 ubiquitin-protein ligase XIAP (Homo sapiens), sequence (P98170 whole entry, looked up): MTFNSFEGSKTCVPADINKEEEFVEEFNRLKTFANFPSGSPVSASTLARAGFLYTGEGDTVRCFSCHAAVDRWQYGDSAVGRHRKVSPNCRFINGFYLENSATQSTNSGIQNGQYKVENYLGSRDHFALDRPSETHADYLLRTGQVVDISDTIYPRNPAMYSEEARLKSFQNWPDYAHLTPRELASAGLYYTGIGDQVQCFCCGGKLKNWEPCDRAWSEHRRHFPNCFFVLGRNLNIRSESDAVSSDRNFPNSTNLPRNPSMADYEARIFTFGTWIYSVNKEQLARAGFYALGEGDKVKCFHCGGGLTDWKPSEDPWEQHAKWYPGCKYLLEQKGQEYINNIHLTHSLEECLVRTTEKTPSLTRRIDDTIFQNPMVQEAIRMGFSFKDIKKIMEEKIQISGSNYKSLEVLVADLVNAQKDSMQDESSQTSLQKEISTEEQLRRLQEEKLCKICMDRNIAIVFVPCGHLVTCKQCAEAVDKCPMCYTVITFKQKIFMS
# Dihydroorotate dehydrogenase (quinone), mitochondrial (Plasmodium falciparum (isolate 3D7)), sequence (Q08210 whole entry, looked up): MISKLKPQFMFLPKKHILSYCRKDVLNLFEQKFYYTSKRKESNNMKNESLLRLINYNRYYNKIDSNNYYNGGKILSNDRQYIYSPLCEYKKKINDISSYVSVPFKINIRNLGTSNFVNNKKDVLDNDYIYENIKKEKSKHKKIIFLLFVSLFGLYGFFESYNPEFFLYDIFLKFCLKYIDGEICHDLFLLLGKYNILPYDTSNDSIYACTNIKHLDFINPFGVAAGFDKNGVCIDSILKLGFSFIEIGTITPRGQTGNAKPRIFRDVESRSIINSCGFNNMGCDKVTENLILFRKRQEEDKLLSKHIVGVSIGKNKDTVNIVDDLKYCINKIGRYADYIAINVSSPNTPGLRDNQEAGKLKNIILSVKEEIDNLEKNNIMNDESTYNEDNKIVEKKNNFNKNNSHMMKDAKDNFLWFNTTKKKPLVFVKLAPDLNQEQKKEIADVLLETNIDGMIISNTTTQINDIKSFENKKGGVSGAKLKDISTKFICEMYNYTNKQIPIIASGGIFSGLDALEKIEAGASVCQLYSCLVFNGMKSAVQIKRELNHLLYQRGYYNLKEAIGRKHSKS
Compound,z-score [1],z-score [2],z-score [3],z-score [4],z-score [5],z-score [6],z-score [7],z-score [8],z-score [9],z-score [10],z-score [11],z-score [12],z-score [13],composite z-score [14],z-score [15],z-score [16],z-score [17],z-score [18],z-score [19],composite z-score [20]
CCc1cc2c(nc1CC)CCN(CCC(C)=NOC(C)CN1CCCCc3nc(C)c(C)cc31)C2 (stereo not given),0.115,0.97,0.101,-2.89,-0.51,6.12,-1.02 (inactive),-0.39,-0.104,0.639 (inactive),0.465,-1.61 (inactive),0.0376 (inactive),0.0164 (inactive),0.417 (inactive),1.18 (inactive),-0.148 (inactive),-1.83 (inactive),0.825,-0.02
CC(C)CN1CCc2nc(-c3ccccc3)c3c(c2C1)CO[C@@H](C)C3,1.2,-0.274,0.0114,0.639,-0.409,0.462,0.0658 (inactive),-0.0878,0.708,-0.139 (inactive),-0.622,-1.33 (inactive),1.21 (inactive),0.638 (inactive),-0.588 (inactive),0.697 (inactive),-0.838 (inactive),-0.0811 (inactive),0.829,-0.22
CCOC(=O)[C@H](Cc1ccccc1)NC(=O)CCC1CC(OC(=O)NCc2ccc3c(c2)OCO3)CC2(CCCC(COC(=O)NCCOc3ccccc3)O2)O1 (stereo not given in full),-0.794,-0.317,0.184,0.322,0.0039,2.45,0.808 (inactive),-0.0508,-1.17,0.198 (inactive),0.425,-1.24 (inactive),0.975 (inactive),-1.76 (inactive),-0.102 (inactive),0.0995 (inactive),0.662 (inactive),0.181 (inactive),0.579,-0.0832
CC(C)CON=C1C[C@@H](O)[C@@H](O)[C@@H]2[C@@H]3C(=O)N(C(C)(C)C)C(=O)[C@@H]3CC[C@@H]12,-0.502,1.07,-0.337,0.086,-0.289,-0.0218,0.174 (inactive),-0.865,0.342,-0.288 (inactive),-0.685,-0.322 (inactive),0.4 (inactive),-1.88 (inactive),0.295 (inactive),-0.492 (inactive),0.796 (inactive),-1.13 (inactive),-0.463,-0.277
CCOC(=O)[C@H](Cc1ccccc1)NC(=O)CCC1CC(OC(=O)NCCc2ccc(F)cc2)CC2(CCCC(COC(=O)NCCC(C)C)O2)O1 (stereo not given in full),1.28,-0.567,0.368,0.243,-0.364,0.362,0.232 (inactive),-0.353,-0.941,1.87 (inactive),0.456,-0.0624 (inactive),0.129 (inactive),0.0106 (inactive),0.0737 (inactive),1.05 (inactive),0.953 (inactive),-0.203 (inactive),1.16,-0.0543
CO[C@H]1COC(=O)CCC[C@H](C)[C@@H](OC)COC(=O)CC=C[C@@H]1C,0.0792,0.751,0.205,0.105,0.471,-0.503,-0.713 (inactive),-0.483,-0.866,0.0382 (inactive),0.367,-0.721 (inactive),-1.18 (inactive),-1.58 (inactive),-0.339 (inactive),-1.02 (inactive),0.42 (inactive),0.0526 (inactive),1.07,0.0029
O=C1C[C@@H](O)[C@@H](O)[C@@H]2[C@@H]3C(=O)N(Cc4ccccc4)C(=O)[C@@H]3CC[C@H]12,-0.801,0.241,0.175,-0.0999,0.549,-0.511,-0.919 (inactive),0.0436,-0.281,-0.673 (inactive),-0.252,-0.425 (inactive),-0.136 (inactive),0.318 (inactive),0.188 (inactive),-0.163 (inactive),-0.418 (inactive),-0.779 (inactive),-0.14,0.468
COC(=O)C(C(=O)OC)C1CCCC(=O)C1 (stereo not given),0.219,0.585,-0.526,-0.68,-1.34,-0.108,-0.078 (inactive),0.753,1.15,-1.14 (inactive),-0.598,-0.272 (inactive),-1.14 (inactive),0.437 (inactive),-0.482 (inactive),0.386 (inactive),-1.37 (inactive),-0.561 (inactive),-0.53,-0.34
CC(C)=CCCC(C)=CCON=C1C[C@@H](O)[C@@H](O)[C@@H]2[C@@H]3C(=O)N(Cc4ccc5c(c4)OCO5)C(=O)[C@@H]3CC[C@H]12,-0.0007,0.0614,-0.579,-2.32,-1.31,-0.214,-0.412 (inactive),-0.655,-0.488,-0.0045 (inactive),0.659,0.522 (inactive),-0.503 (inactive),-0.108 (inactive),0.437 (inactive),1.01 (inactive),0.454 (inactive),0.0551 (inactive),-0.402,-0.144
